Over roughly 68,000 sequences, “fluorescence intensity (a.u.)” has its median near 9,100; the highest 2% begin near 16,000. The full list was thinned out, with the highest values kept by preference.

For the test, the target named is OsWRKY34 (Oryza sativa, UniProt Q0JBA9 1-250). Description: protein-binding microarray (RPBM); PBS, 2% BSA, 51.3 ng/ul salmon testes DNA, 50 uM zinc acetate, 200 nM TF, 25 C, 1 h; high values mean tight binding. The note with it: protein: recombinant; tags: N-terminal polyhistidine and DsRed monomer fusion (pET32a); label: CyDye5-dUTP incorporated in the synthesized complementary strand; 3' TTTTT single-stranded linker to array surface; dsDNA, one strand shown. In short, it runs like this: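 Ni–NTA purification followed expression in E. coli BL21-CodonPlus of transcription factors fused N-terminally to a polyhistidine tag and DsRed. At 200 nM in PBS with 2% BSA, salmon testes DNA and 50 µM zinc acetate, the protein was incubated for 1 h at 25 °C with a custom Agilent array that had been primer-extended with Cy5-dUTP and blocked with 2% BSA. After washing, the array was read on an Axon 4000B scanner. The binding signal is per-feature fluorescence intensity in arbitrary units.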
Sequence of OsWRKY34 (Q0JBA9 entry or part of it): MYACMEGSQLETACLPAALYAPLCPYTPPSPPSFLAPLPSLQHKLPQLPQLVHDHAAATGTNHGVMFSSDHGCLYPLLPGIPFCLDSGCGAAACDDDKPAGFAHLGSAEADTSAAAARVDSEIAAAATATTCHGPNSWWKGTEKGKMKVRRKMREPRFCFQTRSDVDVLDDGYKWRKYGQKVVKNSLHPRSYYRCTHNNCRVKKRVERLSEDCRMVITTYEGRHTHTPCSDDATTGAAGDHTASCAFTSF
For the sequence “GAACTAGTCCGCCTAATTGTTGGCTCTCTTATCTCTTCATCGGAGTCACCTAGTGCAG”, the binding signal was 12100 fluorescence intensity (a.u.). For “GGCCTCCTTCATCACGCCCTGGATCTCACTGACTAAAAACCGGAGTCACCTAGTGCAG” the value was 8030 fluorescence intensity (a.u.). Consider “AGTAGGAGGGTGGGTATTTGCAACAAAATGACTTATGAGGCGGAGTCACCTAGTGCAG”, for which the binding signal is 12800 fluorescence intensity (a.u.). For the sequence “TTTACATATAATTTTCTTTAGGGTTTTATAGCTTTTTTAACGGAGTCACCTAGTGCAG”, the binding signal is 8600 fluorescence intensity (a.u.). Under “CCTCCTAGTTCCCTCGGCATGCAGACGATCTGCCAGTTTACGGAGTCACCTAGTGCAG” stands 11700 fluorescence intensity (a.u.); under “TCTCTCCATCCATCCCTGCTGCTTCTCCATCTCGCATCTGCGGAGTCACCTAGTGCAG”, 16700 fluorescence intensity (a.u.); under “TCAAAATGTTCGACACCGTTGACTTTTTAACACATGTTTGCGGAGTCACCTAGTGCAG”, 14400 fluorescence intensity (a.u.). For “ATGTTTTTATGCTGCATTCCCCATGTGTGTTTCCTTCTAACGGAGTCACCTAGTGCAG” the value was 19600 fluorescence intensity (a.u.); for “ATATTTGATGCCGTTGACTTTTTAAAATATATTTGATCATCGGAGTCACCTAGTGCAG”, 16400 fluorescence intensity (a.u.). For “ACACGATATAGTCATTGCAATTATCACGGATCCAGGTCCTCGGAGTCACCTAGTGCAG” the value was 8560 fluorescence intensity (a.u.); for “CTAATCCCCTCTAGCTAGCCTCTTTTTTCTCCATTTGTTTCGGAGTCACCTAGTGCAG”, 11100 fluorescence intensity (a.u.). For the sequence “CTCCGTCCTTAAATATTTGACGTCGTTGACTTTTTTAAACCGGAGTCACCTAGTGCAG”, the binding signal is 26000 fluorescence intensity (a.u.).

With “GATCCAAGAGTGGAGAAGGAGAGGGGTGGGGAGCCGGCGACGGAGTCACCTAGTGCAG”, the binding signal was 9460 fluorescence intensity (a.u.). Turning to “GGTTGGTGCTGTATTGTTTGAGGGGAGGGGATTCCATTTTCGGAGTCACCTAGTGCAG”, the binding signal is 47400 fluorescence intensity (a.u.).

In the case of “CCTGTAATACTCTCTCCGTCTATAAATATTTGACGCCGTTCGGAGTCACCTAGTGCAG”, the binding signal is 8560 fluorescence intensity (a.u.).

As for “CCGTCGATTTGGTTGGTTGGTTGATCGGCGGCGAGGAGGGCGGAGTCACCTAGTGCAG”, the binding signal was 11400 fluorescence intensity (a.u.). Under “ATGTTGCCCTTTGTTCTGCTGTTTCCTGGTTATATGGGATCGGAGTCACCTAGTGCAG” stands 17500 fluorescence intensity (a.u.). Take “ATGACATGTCATGGGACTTACTTTACATGGTTTTGAATACCGGAGTCACCTAGTGCAG”: the binding signal is 8140 fluorescence intensity (a.u.). Under “GGAGGGGTTGGAAAAATTCGGTGTTCGTGGCCGCCTTCACCGGAGTCACCTAGTGCAG” stands 13400 fluorescence intensity (a.u.); under “GTGATTGGATGGGTAGTGGAGACAGGTGGGAAAAATGAATCGGAGTCACCTAGTGCAG”, 8510 fluorescence intensity (a.u.); under “TCCTCGCGTTCTTTTTCTCCACCGAGACCACCGGCGCTCTCGGAGTCACCTAGTGCAG”, 9050 fluorescence intensity (a.u.).

Regarding “AACTAACTGGCACGCCCTCATATCACCAACCTTTGGACCTCGGAGTCACCTAGTGCAG”, the binding signal was 8560 fluorescence intensity (a.u.).

For “CGCTGTATTTTGTTGGGATCACCTGTACATTTCTTCACAACGGAGTCACCTAGTGCAG”, the binding signal was 10900 fluorescence intensity (a.u.).

As for “CGGAGTCGGTCAAGCTTAACCACTATTCCTTTCCGGATTGCGGAGTCACCTAGTGCAG”, the binding signal was 61500 fluorescence intensity (a.u.). Under “CGCATATATATCTCTCTTTGCATCTGTACTCATCGAATCTCGGAGTCACCTAGTGCAG” stands 8640 fluorescence intensity (a.u.). As for “CGTACTGGGCTGGGCTGGGCTGGGATTCAACCGAACGGGGCGGAGTCACCTAGTGCAG”, the binding signal was 20400 fluorescence intensity (a.u.). For the sequence “ATAGGAGGGGTCATATTAGTAGGGTTTTTTTTGGACGGAGCGGAGTCACCTAGTGCAG”, the binding signal was 8260 fluorescence intensity (a.u.). On to “AGTCTGGCTTGCACATCTGCTGTTTACAACACATCAAATTCGGAGTCACCTAGTGCAG”, for which the binding signal is 9810 fluorescence intensity (a.u.). With “ATATATCCATGCGAACTTCGCTCCAATAGTGAATTTTATCCGGAGTCACCTAGTGCAG”, the binding signal was 8900 fluorescence intensity (a.u.). “ACACTGCCACTCTCTCCCTAGGCCTATAAATACCACCAGTCGGAGTCACCTAGTGCAG”: the binding signal was 8340 fluorescence intensity (a.u.).

Regarding “AGTAGTCTCCGTCTTCGTCCTCTTCCTTCTTGTTTAATAACGGAGTCACCTAGTGCAG”, the binding signal was 8930 fluorescence intensity (a.u.). Under “CACTAATTTTGCCTTTGTGCCTTTTACTATTGCGCATCACCGGAGTCACCTAGTGCAG” stands 10200 fluorescence intensity (a.u.). For “CCTCCGTCCCTAAATATTCGACGCCGTTGACTTTTTTAAACGGAGTCACCTAGTGCAG” the value was 21700 fluorescence intensity (a.u.); for “ATTCTCTCTTCTGTGTTTCCTTTTTGAGATACTTCATTTTCGGAGTCACCTAGTGCAG”, 9340 fluorescence intensity (a.u.); for “AGTTTTTTTTTCAGCTTTTTGGTTTCTTTTGCTGTTGTTTCGGAGTCACCTAGTGCAG”, 10300 fluorescence intensity (a.u.).

“ACTTCCGATGCGTAATAAGGCTTTAGTCCCACAACTGACGCGGAGTCACCTAGTGCAG”: the binding signal is 8630 fluorescence intensity (a.u.). Consider “ACCTGTATTTGTCATTATTTAGTGGACTCTGCTTAGTTCTCGGAGTCACCTAGTGCAG”, for which the binding signal is 19300 fluorescence intensity (a.u.). On to “GTCTCGTGGCACCTCAATTTATTAATCACTACCCCTATACCGGAGTCACCTAGTGCAG”, for which the binding signal is 8710 fluorescence intensity (a.u.). On to “GGGCGTGTGGTTGAGAACTTGATTGGGATGATGATGAGACCGGAGTCACCTAGTGCAG”, for which the binding signal is 10400 fluorescence intensity (a.u.). Regarding “TTGACGCCGTTGACTTTTCTAAACATATTTGACTATTCGTCGGAGTCACCTAGTGCAG”, the binding signal was 22300 fluorescence intensity (a.u.).

For the sequence “CAACCTCACCTACTTCCACTTCCTCGACACCAACGGCGTCCGGAGTCACCTAGTGCAG”, the binding signal was 9590 fluorescence intensity (a.u.). For “TTGCTTGTGTTGGGCCGTAGGGTTTTTGTTTTTTTTTTTGCGGAGTCACCTAGTGCAG” the value was 8410 fluorescence intensity (a.u.).

For the origin of these results see paper PMC7819943, “Rice protein-binding microarrays: a tool to detect cis-acting elements near promoter regions in rice”.
